{"source": "PubChem BioAssay AID485317", "about": "(Broad Institute, 2010)", "note": "Screen size: about 290,000 compounds; about 11,000 (3.8%) were called active.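 The calls were made as follows: active = mean replicate inhibition above about 79%, with every replicate also reaching it (limit read from the data); inconclusive = only one of the two criteria met; inactive = mean below limit and not every replicate reaching it.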 The entries come from a sample that favours actives as a whole."}
{"target": "FAD-linked sulfhydryl oxidase ALR (Homo sapiens) (UniProt P55789)", "sequence (P55789 whole entry, looked up)": "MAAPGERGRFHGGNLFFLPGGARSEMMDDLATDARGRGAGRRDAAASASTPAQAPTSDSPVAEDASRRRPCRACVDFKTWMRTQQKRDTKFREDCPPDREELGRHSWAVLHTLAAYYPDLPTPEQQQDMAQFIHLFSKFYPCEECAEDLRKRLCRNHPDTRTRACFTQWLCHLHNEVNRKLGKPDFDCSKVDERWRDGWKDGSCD", "test": "ALR-catalysed DTT oxidation blockers – biochemical, H2O2 detection, HRP-luminol luminescence, single point, primary screen (AID 485317)", "conditions": "purified ALR, active compounds read high, concentration not given here"}
{"smiles": "COc1ccc(S(=O)(=O)N2CCN(CC(=O)NCC3(N4CCOCC4)CCCCC3)CC2)cc1", "inhibition": "-0.676% (inactive)"}
{"smiles": "CCN(CCNC(=O)C1=C(C)C(=O)OC12CCC(C)CC2)c1ccccc1", "note": "(stereo not drawn)", "inhibition": "98.4% (active)"}
{"smiles": "COc1ccccc1NC(=O)/C=C/C(=O)O", "inhibition": "-9.66% (inactive)"}
{"smiles": "Cc1cc(C(=O)O)ccc1[N+](=O)[O-]", "inhibition": "-8.6% (inactive)"}
{"smiles": "COc1ccc(C(=O)OC(C)C(=O)NC2CCCC2)cc1S(=O)(=O)N1CCOCC1", "note": "(stereo not drawn)", "inhibition": "0.414% (inactive)"}
{"smiles": "O=C(NN=Cc1ccc(N2CCOCC2)cc1)c1cc2ccccc2cc1O", "inhibition": "11.6% (inactive)"}
{"smiles": "COc1ccc(-c2cc3ncccc3cn2)cc1", "inhibition": "23.1% (inactive)"}
{"smiles": "CCOC(=O)c1cc(C#N)c(N2CCCCC2)nc1-c1ccccc1", "inhibition": "6.36% (inactive)"}
{"smiles": "CN(C)c1ccc(NC(=O)CSc2n[nH]c(-c3ccco3)n2)cc1", "inhibition": "98.9% (active)"}
{"smiles": "COc1cc(C(=O)NCC(=O)N2CC=C(c3ccccc3)CC2)cc(OC)c1OC", "inhibition": "3.4% (inactive)"}
{"smiles": "Cc1nc2ccc(NC(=O)c3cccc(S(=O)(=O)N4CCOCC4)c3)cc2s1", "inhibition": "-4.99% (inactive)"}
{"smiles": "Cn1nnnc1SCC(=O)Nc1sccc1C(N)=O", "inhibition": "23.5% (inactive)"}
{"smiles": "COC(=O)c1c(NC(=O)C2CC(C)=C(C)CC2C(=O)O)sc2c1CCCCC2", "note": "(stereo not drawn)", "inhibition": "94.2% (active)"}
{"smiles": "CC(=O)Nc1ccc(-c2nc3ccccc3o2)cc1", "inhibition": "-1.09% (inactive)"}
{"smiles": "CC(C)(C)c1nnc(N/N=C/c2ccc(O)cc2)n(N)c1=O", "inhibition": "98.8% (active)"}
{"smiles": "COc1cccc(NC(=O)C(Sc2nc3ccccc3c(=O)n2CC(C)C)c2ccccc2)c1", "note": "(stereo not drawn)", "inhibition": "-3.45% (inactive)"}
{"smiles": "CNS(=O)(=O)c1cccc(C(=O)OCCCC(=O)c2ccccc2)c1", "inhibition": "1.28% (inactive)"}
{"smiles": "CCc1ccc(NC(=O)CN2C(=O)CSC2=O)cc1", "inhibition": "96% (active)"}
{"smiles": "S=c1[nH]nc(-c2cc(-c3ccsc3)n[nH]2)n1-c1ccccc1", "inhibition": "67.2% (inactive)"}
{"smiles": "Cc1ccc2nc(NC(=O)C3CSC4(C)CCC(=O)N34)sc2c1", "note": "(stereo not drawn)", "inhibition": "-0.552% (inactive)"}
{"smiles": "COc1ccc(Cl)cc1CSc1ncn[nH]1", "inhibition": "3.36% (inactive)"}
{"smiles": "NC(=O)c1c(NC(=O)CSc2nc(N)cc(=O)[nH]2)sc2c1CCCC2", "inhibition": "36% (inactive)"}
{"smiles": "O=C(CCc1nc2sc3c(c2c(=O)[nH]1)CCCC3)NCC(=O)Nc1ccccc1Br", "inhibition": "18.6% (inactive)"}
{"smiles": "Cc1cc(O)ccc1NC1=CC(=O)CC(C)(C)C1", "inhibition": "92.3% (active)"}
{"smiles": "C=CC[C@H](CC(=O)NCCO)C(=O)N[C@@H](COC(=O)[C@@H](CC=C)Cc1ccc(F)cc1)Cc1c[nH]c2ccccc12", "inhibition": "6.65% (inactive)"}
{"smiles": "COc1ccc(Cl)cc1C(=O)Nc1ccc(N(C)C(C)=O)cc1", "inhibition": "-1.72% (inactive)"}
{"smiles": "COc1cc(OC)c(C(=O)Nc2ccccc2-c2ccccc2)cc1OC", "inhibition": "-1.64% (inactive)"}
{"smiles": "COc1cc(OC)c(C(=O)Nc2ccc(N(C)C)cc2)cc1OC", "inhibition": "99.6% (active)"}
{"smiles": "Cc1ccccc1SCC(=O)OCC(=O)N1CC(=O)Nc2ccccc21", "inhibition": "-7.18% (inactive)"}
{"smiles": "COc1ccc(-n2ncc3c(SCC(=O)NNC(C)=O)ncnc32)cc1", "inhibition": "-1.15% (inactive)"}
{"smiles": "COC(=O)CSc1ncnc2c1cnn2-c1ccc(C)cc1C", "inhibition": "96.9% (active)"}
{"smiles": "Cc1ccc(-n2ncc3c(=O)[nH]cnc32)c(C)c1", "inhibition": "-6.83% (inactive)"}
{"smiles": "CN(CC(=O)NC1CCN(Cc2ccccc2)CC1)S(=O)(=O)c1ccc(Cl)s1", "inhibition": "-2.03% (inactive)"}
{"smiles": "CCC(=O)N1c2ccc(S(=O)(=O)CCC(=O)N3CCN(c4ccccc4)CC3)cc2CC1C", "note": "(stereo not drawn)", "inhibition": "98.5% (active)"}
{"smiles": "COc1ccc(C(CNC(=O)c2ccc(NS(=O)(=O)c3ccc(F)c(C)c3)cc2)N(C)C)cc1", "note": "(stereo not drawn)", "inhibition": "-5.64% (inactive)"}
{"smiles": "CCOC(=O)CCCCCC(=O)Nc1ccc2c(c1)CC(=O)N([C@@H](C)CO)C[C@H](C)[C@@H](CN(C)Cc1ccccc1)O2", "inhibition": "-2.17% (inactive)"}
{"smiles": "O=C1CC(c2ccccc2)C(=O)N1c1cccc(O)c1", "note": "(stereo not drawn)", "inhibition": "14.5% (inactive)"}
{"smiles": "O=C(COc1ccccc1)Nc1cc2c3c(c1)CC(=O)N3CCC2", "inhibition": "-6.99% (inactive)"}
{"smiles": "Cc1[nH]c2ccccc2c1/C=N\\NC(=O)Cn1nnc(-c2ccccc2)n1", "inhibition": "-18.5% (inactive)"}
{"smiles": "CC[C@@H]1Cc2cc(O)ccc2C2=C1c1ccc(O)cc1C[C@H]2CC", "inhibition": "97.9% (active)"}
{"smiles": "CN1C=CC=C/C1=C1\\SC(=S)N(Cc2ccccc2)C1=O", "inhibition": "-1.3% (inactive)"}
{"smiles": "CN(C)c1ccc(/C=N/N(Cc2ccccc2)c2ccccc2)cc1", "inhibition": "-4.17% (inactive)"}
{"smiles": "CCOC(=O)c1c(C)[nH]c(C(=O)OCC(=O)N2CCCC2=O)c1C", "inhibition": "1.73% (inactive)"}
{"smiles": "CCOC(=O)c1cc(Sc2ccccc2N)cc(C(=O)OCC)n1", "inhibition": "-11.9% (inactive)"}
{"smiles": "CCc1ccc(NC(=O)CN2C(=O)COc3ccc(S(=O)(=O)N4CCCC4)cc32)cc1", "inhibition": "-3.09% (inactive)"}
{"smiles": "CC(C)n1ncc2c(C(=O)NCc3ccccc3CN(C)C)cc(C3CC3)nc21", "inhibition": "-20.5% (inactive)"}
{"smiles": "COc1ccc(N2CCN(C(=O)/C(C#N)=C/c3ccccc3)CC2)cc1", "inhibition": "33.6% (inactive)"}
{"smiles": "CC(C)Cn1c(CCC(=O)O)ccc1-c1cccs1", "inhibition": "98.9% (active)"}
{"smiles": "C[C@H]1CN([C@@H](C)CO)C(=O)Cc2cc(NC(=O)Cc3ccccc3)ccc2O[C@H]1CN(C)S(=O)(=O)c1cccs1", "inhibition": "2.5% (inactive)"}
{"smiles": "COc1ccc(S(=O)(=O)/N=C2\\C=C(NS(=O)(=O)c3ccccc3)C(=O)c3ccccc32)cc1", "inhibition": "87.5% (active)"}
{"smiles": "CC1CCCN(C(=O)c2cc(-c3ccco3)nc3ccccc23)C1", "note": "(stereo not drawn)", "inhibition": "6.96% (inactive)"}
{"smiles": "COc1ccc(OCC(=O)NNC(=O)C2CCC2)cc1", "inhibition": "-2.8% (inactive)"}
{"smiles": "O=C(c1cc(-c2ccc(O)cc2)on1)N1CCCc2ccccc21", "inhibition": "98.8% (active)"}
{"smiles": "Cc1ccc(-c2c3c(=O)n(C)c(=O)n(C)c3cn2-c2ccccc2O)cc1", "inhibition": "-5.8% (inactive)"}
{"smiles": "CC(=O)N1CCOc2ccc(S(=O)(=O)N3CCN(c4cccc(C(F)(F)F)c4)CC3)cc21", "inhibition": "-1.95% (inactive)"}
{"smiles": "CN(C)c1ccc(/C=N/Nc2cc(N3CCOCC3)nc(N3CCOCC3)n2)cc1", "inhibition": "98.8% (active)"}
{"smiles": "CCN(CC(=O)NC(C)C)C(=O)c1cc(S(=O)(=O)N2CCCCC2)ccc1N1CCCCC1", "inhibition": "-1.75% (inactive)"}
{"smiles": "NS(=O)(=O)c1ccc(NC(=S)NNC(=O)c2cccs2)cc1", "inhibition": "96.9% (active)"}
{"smiles": "CN(C(=O)CSc1cccc[n+]1[O-])C1CCCCC1", "inhibition": "-8.28% (inactive)"}
{"smiles": "C=CCn1c(=S)[nH]c2scc(-c3ccco3)c2c1=O", "inhibition": "98.3% (active)"}
{"smiles": "OCCn1c(-c2ccccc2)csc1=Nc1ccccc1", "inhibition": "99% (active)"}
{"smiles": "CCOc1ccc(NC(=O)CN(C)C(=O)COc2cccc(CC)c2)cc1OCC", "inhibition": "-14.9% (inactive)"}
{"smiles": "O=C(Oc1ccc(-c2nnco2)cc1)c1ccc(F)c(S(=O)(=O)N2CCOCC2)c1", "inhibition": "-0.68% (inactive)"}
{"smiles": "O=C1N[C@H](Cc2ccccc2)C(=O)N[C@H]1Cc1cn(S(=O)(=O)c2ccccc2)c2ccccc12", "inhibition": "-2.64% (inactive)"}
{"smiles": "COc1cccc(NC(=O)CC(c2ccc(OC(C)C)cc2)c2ccccc2OC)c1", "note": "(stereo not drawn)", "inhibition": "1.22% (inactive)"}
{"smiles": "O=C(Nc1ccccc1C(=O)O)c1ccc(N2C(=O)C3CC=CCC3C2=O)cc1", "note": "(stereo not drawn)", "inhibition": "2.58% (inactive)"}
{"smiles": "Cc1cccn2cc(-c3cccc(S(=O)(=O)N4CCCCC4)c3)nc12", "inhibition": "90.9% (active)"}
{"smiles": "Cc1cc(Br)ccc1NC(=O)CN(C)C(=O)CN1C(=O)NC2(CCCC2)C1=O", "inhibition": "-8.04% (inactive)"}
{"smiles": "CCN(CC)C(CNC(=O)CSc1nnnn1-c1cccc(F)c1)c1ccco1", "note": "(stereo not drawn)", "inhibition": "-5.32% (inactive)"}
{"smiles": "CCC(O)CNc1nc(-n2nc(C)cc2C)nc2sc3c(c12)CC(C)(C)OC3", "note": "(stereo not drawn)", "inhibition": "-2.25% (inactive)"}
{"smiles": "CC(=O)c1nn(-c2ccc(C)cc2)cc1C(=O)c1cccc(Br)c1", "inhibition": "-13.6% (inactive)"}
{"smiles": "CC1CCc2[nH]c3ccc(C(=O)N(C)CC(=O)Nc4cccc(F)c4)cc3c2C1", "note": "(stereo not drawn)", "inhibition": "2.5% (inactive)"}
{"smiles": "O=C(COc1ccc(Cl)cc1)Nc1ccc2c(c1)OCO2", "inhibition": "-11.8% (inactive)"}
{"smiles": "Cc1ccc(-c2ccnc3[nH]n(-c4ccccc4)c(=O)c23)cc1", "inhibition": "1.8% (inactive)"}
{"smiles": "COc1ccccc1-c1c(C#N)c(N)nc2c1CCC2", "inhibition": "0.706% (inactive)"}
{"smiles": "COc1cc2ccccc2cc1C(=O)Nc1nc(C)c(C(C)=O)s1", "inhibition": "-3.67% (inactive)"}
{"smiles": "CN1CCN(C(=O)/C(=C\\c2cccs2)NC(=O)c2cccs2)CC1", "inhibition": "9.55% (inactive)"}
{"smiles": "COc1cc(C(=O)NCc2nnc(SCC(=O)Nc3nc4ccc(C)cc4s3)o2)cc(OC)c1OC", "inhibition": "96.6% (active)"}
{"smiles": "CCCCn1c(N)c(N(CCOC)C(=O)CSCC(=O)Nc2cccc(C)c2)c(=O)[nH]c1=O", "inhibition": "6.91% (inactive)"}
{"smiles": "CCOC(=O)c1c(-c2ccc(C)cc2)csc1/N=C(\\C)C1=C(O)c2ccccc2C1=O", "inhibition": "1.75% (inactive)"}
{"smiles": "Cc1ccc(F)cc1NC(=O)CSCc1c(C)noc1C", "inhibition": "9.91% (inactive)"}
{"smiles": "CC(C)CC1NC(=O)c2cc(Cl)ccc2-n2c1nc1ccccc1c2=O", "note": "(stereo not drawn)", "inhibition": "-5.03% (inactive)"}
{"smiles": "S=C(NCCc1ccccc1)Nc1ccccc1", "inhibition": "12.6% (inactive)"}
{"smiles": "CC(NC(=O)C(C)(C)C)C(c1cccs1)N1CCN(Cc2ccccc2)CC1", "note": "(stereo not drawn)", "inhibition": "-4.94% (inactive)"}
{"smiles": "CCCC(=O)N1CCc2[nH]c3ccccc3c2C1", "inhibition": "-30.4% (inactive)"}
{"smiles": "O=C(CSc1ncn[nH]1)N/N=C/c1ccc(F)cc1", "inhibition": "-0.231% (inactive)"}
{"smiles": "C=CCN(CC=C)CCOc1ccccc1[N+](=O)[O-]", "inhibition": "-15.8% (inactive)"}
{"smiles": "COCCN(C(=O)CC1CCCCC1)c1c(N)n(CC(C)C)c(=O)[nH]c1=O", "inhibition": "-3.39% (inactive)"}
{"smiles": "O=C(Nc1ccc2nc3n(c(=O)c2c1)CCCC3)c1ccc(Cl)nc1", "inhibition": "0.685% (inactive)"}
{"smiles": "O=c1cc(CO)oc(C(Nc2cccc(C(F)(F)F)c2)c2ccccn2)c1O", "note": "(stereo not drawn)", "inhibition": "52.2% (inactive)"}
{"smiles": "Fc1ccccc1/C=N/Nc1cc(N2CCCCC2)ncn1", "inhibition": "-6.88% (inactive)"}
{"smiles": "COc1ccc(Cn2c(=S)[nH]c3cc(C(=O)NCCCN4CCOCC4)ccc3c2=O)cc1", "inhibition": "7.86% (inactive)"}
{"smiles": "O=C(COC(=O)CCOc1ccccc1)Nc1cc(S(=O)(=O)N2CCCCC2)ccc1Cl", "inhibition": "4.02% (inactive)"}
